Screening results as filed in PubChem.
Only some compounds are listed: those with a hit (about 1.3% of all), similar ones and a draw of the others.
ugtP null kill = kills S. aureus RN4220 lacking UgtP | S. aureus RN4220 ugtP deletion, OD600 growth, 16 h | growth inhibition, % (concentration not given with the values) | 330,000 compounds, 0.54% hits | AID 1259309; in the data active means growth inhibition above about 68%;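 further: plate controls were untreated wells for no effect and antibiotic for full effect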
RN4220 kill = S. aureus RN4220 growth inhibition; AID 1259311; 330,000 compounds, 0.33% hits; inhibition, % (test concentration not listed); OD600, 16 h; in the data active means inhibition above about 85%;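 further: plate controls were untreated cells for no effect and reference antibiotic for full effect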
3CLpro inhibitor = SARS-CoV 3CLpro protease inhibition; recombinant SARS-CoV 3CLpro, quenched FRET peptide cleavage; 290,000 compounds, 0.14% hits; P0C6X7; AID 1706; inhibition, % at 6 µM; in the data active means inhibition above about 12%
BJeLR viability = kills HRASV12-expressing BJeLR cells; 300,000 compounds, 0.17% hits; inhibition, % (concentration not given with the values); AID 1554; BJeLR (HRASV12) viability, CellTiter-Glo ATP luminescence, 48 h; in the data active means inhibition above about 50%; inconclusive means no clear call, values can overlap the other calls
PfHsp40 rescue = compounds rescuing yeast from Plasmodium falciparum HSP40 toxicity; S. cerevisiae expressing PfHsp40, growth rescue, ATP luminescence; growth rescue, % at 12.5 µM; 340,000 compounds, 0.68% hits; in the data active means growth rescue above about 28%, passing the limit was not always enough; inconclusive means no clear call, values can overlap the other calls;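 further: yeast W303a lacking pdr1 and pdr3 grown in galactose medium; growth measured after three days at 30 °C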
Active calls of the source: *; ! = a repeat was not active.

Cc1cccc(NC(=O)NNC(=O)c2ccc3ccccc3c2O)c1 was read as ugtP null kill -4, RN4220 kill -3, 3CLpro inhibitor 5, BJeLR viability 8 and PfHsp40 rescue 58*.
For Cc1ccc(C(=O)N(CCC2=CCCCC2)c2c(N)n(Cc3ccccc3)c(=O)[nH]c2=O)o1 the results were ugtP null kill 1, RN4220 kill 1, BJeLR viability -7 and PfHsp40 rescue -1.
For Cc1cccc(S(=O)(=O)Nc2cccc(-c3cn4ccsc4n3)c2)c1 the results were ugtP null kill 85*, RN4220 kill -2, 3CLpro inhibitor 4, BJeLR viability 2 and PfHsp40 rescue 1.
Screening COc1cccc(Nc2nc(-c3cccs3)nc3ccccc23)c1 returned ugtP null kill 68, RN4220 kill 28, 3CLpro inhibitor 4, BJeLR viability -9 and PfHsp40 rescue 279*.
Screening NC(=O)c1ccc2c(=O)n3c(-c4cccs4)csc3nc2c1 returned ugtP null kill 88*, RN4220 kill 7, BJeLR viability 3 and PfHsp40 rescue 1.
Screening COc1cccc(N2CCN(C(=O)c3ccc(CS(=O)c4ccc(Cl)cc4)o3)CC2)c1 (stereo unspecified) returned ugtP null kill 3, RN4220 kill 0, 3CLpro inhibitor 2, BJeLR viability 4 and PfHsp40 rescue 0.
For CCc1cc(-c2[nH]ncc2-c2ccc([N+](=O)[O-])cc2)c(O)cc1OC the results were ugtP null kill 8, RN4220 kill -5, 3CLpro inhibitor 2, BJeLR viability 5 and PfHsp40 rescue 360*.
For C=CCOc1cccc(C2C(C(=O)c3cc4ccccc4o3)=C(O)C(=O)N2c2cc(C)on2)c1 (stereo unspecified) the results were ugtP null kill 100*, RN4220 kill 100*, 3CLpro inhibitor 10, BJeLR viability -10 and PfHsp40 rescue 0.
Screening CC1CCCN(c2ccc([N+](=O)[O-])cc2C(=O)c2ccccc2)C1 (stereo unspecified) returned ugtP null kill 87*, RN4220 kill -2, 3CLpro inhibitor 2, BJeLR viability 58* and PfHsp40 rescue -1.
For Cc1nc2ccc(C(C(F)(F)F)(C(F)(F)F)C(F)(F)F)cc2[nH]1 the results were ugtP null kill -3, RN4220 kill 2, 3CLpro inhibitor 2, BJeLR viability 20 and PfHsp40 rescue 241*.
O=C(CSc1nc2nc(-c3cccs3)cc(C(F)(F)F)c2c(=O)[nH]1)NCc1ccco1 was read as ugtP null kill -1, RN4220 kill -13, 3CLpro inhibitor 2, BJeLR viability 1 and PfHsp40 rescue 0.
Screening CC(=O)OCC1=C(C(=O)O)N2C(=O)C(NC(=O)c3ccc(COc4ccc(Cl)cc4)o3)C2SC1 (stereo unspecified) returned ugtP null kill 100*, RN4220 kill 99*, 3CLpro inhibitor 2, BJeLR viability -2 and PfHsp40 rescue 2.
COc1cc(/C=C(\C#N)C(=O)Nc2cccc(C(=O)O)c2)ccc1OCc1ccc(Cl)cc1 was read as 3CLpro inhibitor 7, BJeLR viability -8 and PfHsp40 rescue 0.
S=C(Nc1ccccc1Cl)N(Cc1cccnc1)Cc1ccco1 was read as ugtP null kill 0, RN4220 kill 4, 3CLpro inhibitor -2, BJeLR viability 3 and PfHsp40 rescue 0.
`COc1cccc(NCc2cc3c(C(C)(C)C)nn(-c4ccccc4)c3[nH]c2=O)c1` gave ugtP null kill 1, RN4220 kill -7, 3CLpro inhibitor 7, BJeLR viability 0 and PfHsp40 rescue 0.
Screening CCN(CC)CCOc1ccc(C(=C(Cl)c2ccccc2)c2ccccc2)cc1 returned ugtP null kill 71 and RN4220 kill 97*!.
For Clc1ccc(-c2nc3ccccc3nc2-c2ccccc2)cc1 the results were ugtP null kill 89*, RN4220 kill -5, 3CLpro inhibitor 3, BJeLR viability -9 and PfHsp40 rescue 3.
Screening O=C(CN1c2ccccc2Sc2ccccc21)NNC(=S)Nc1ccc(Cl)cc1 returned ugtP null kill -5, RN4220 kill -5, 3CLpro inhibitor -1, BJeLR viability 5 and PfHsp40 rescue 75*.
Screening O=C(CSc1ncn[nH]1)N1N=C2/C(=C/c3ccco3)CCCC2C1c1ccco1 (stereo unspecified) returned ugtP null kill -18, RN4220 kill 3, 3CLpro inhibitor 8, BJeLR viability -5 and PfHsp40 rescue 0.
For CN(C)c1ccc(C=NNC(=O)C(O)(c2ccccc2)c2ccccc2)o1 the results were ugtP null kill 3 and RN4220 kill 3.
For COc1ccc(-c2oc(NC(=O)CSc3nncn3C)c(C#N)c2-c2ccc(OC)cc2)cc1 the results were ugtP null kill 12, RN4220 kill 0, 3CLpro inhibitor 2, BJeLR viability -1 and PfHsp40 rescue 44*.
Screening NC(=O)Nc1ccc(Nc2ccccc2)cc1 returned ugtP null kill 1, RN4220 kill 0, 3CLpro inhibitor 0, BJeLR viability -8 and PfHsp40 rescue 1.
`O=C(N/N=C/c1cc(Cl)cc([N+](=O)[O-])c1O)c1ccccc1NS(=O)(=O)c1cccs1` gave 3CLpro inhibitor 3, BJeLR viability 4 and PfHsp40 rescue 244*.
For CC1(C)COCN1S(=O)(=O)c1ccc(C(=O)Nc2nnc(-c3ccc(Cl)s3)o2)cc1 the results were ugtP null kill 98*, RN4220 kill 100*, 3CLpro inhibitor 4 and BJeLR viability 17.
Screening O=C(CNCc1ccccc1)Nc1cccc(Cl)c1Cl returned ugtP null kill -7, RN4220 kill 3, 3CLpro inhibitor 0, BJeLR viability 6 and PfHsp40 rescue 0.
Screening CCOc1ccccc1N1CCN(C(=O)c2cc(S(=O)(=O)N(C)C)ccc2N2CCCC2)CC1 returned ugtP null kill 3, RN4220 kill 3 and PfHsp40 rescue 1.
For CCCCN(CC)S(=O)(=O)c1ccc(C(=O)Nc2nnc(COC)o2)cc1 the results were ugtP null kill 1, RN4220 kill 17, 3CLpro inhibitor 1, BJeLR viability 9 and PfHsp40 rescue 0.
OC(Cn1ccnc1)c1ccc(Cl)cc1Cl (stereo unspecified) was read as ugtP null kill 4, RN4220 kill 11, 3CLpro inhibitor 3, BJeLR viability 1 and PfHsp40 rescue -1.
For Cc1ccc(NC(=O)c2ncn(CCCN(CCCn3cnc(C(=O)Nc4ccc(C)c(C)c4)n3)Cc3ccc4[nH]ccc4c3)n2)cc1C the results were PfHsp40 rescue -2.
Screening O=C(Nc1nnc(SCc2ccc(F)cc2)s1)c1ccccn1 returned ugtP null kill 99*, RN4220 kill 98*, 3CLpro inhibitor 6, BJeLR viability 11 and PfHsp40 rescue 161*.
For Nc1c(Cl)cc(-c2[nH]c3cc(C(=O)NCCO)ccc3c(=O)c2O)cc1Cl the results were ugtP null kill 2, RN4220 kill 9, 3CLpro inhibitor -4, BJeLR viability 9 and PfHsp40 rescue 43*.
CCCc1c(C(=O)NN=C/C(C)=C/c2ccco2)nnn1-c1nonc1N was read as ugtP null kill -8 and RN4220 kill 9.
CCOC(=O)c1ccc(NC(=O)Nc2ccon2)cc1 was read as ugtP null kill -2, RN4220 kill 4, 3CLpro inhibitor 4, BJeLR viability 58* and PfHsp40 rescue 0.
For O=C(N/N=C/c1cc(Cl)ccc1O)c1cccnc1 the results were 3CLpro inhibitor 4, BJeLR viability 14 and PfHsp40 rescue -1.
